# Screening data deposited in PubChem by several laboratories.
# HDAC3 inhib – blocks human histone deacetylase 3; 320,000 compounds, 0.15% hits; AID 2718; inhibition, % at 8.3 µM; O15379; recombinant HDAC3, fluorogenic peptide/trypsin coupled, fluorescence; in the data active means inhibition above about 26%, passing the limit was not always enough; inconclusive means no clear call, values can overlap the other calls
# Target sequence (O15379 whole entry, looked up): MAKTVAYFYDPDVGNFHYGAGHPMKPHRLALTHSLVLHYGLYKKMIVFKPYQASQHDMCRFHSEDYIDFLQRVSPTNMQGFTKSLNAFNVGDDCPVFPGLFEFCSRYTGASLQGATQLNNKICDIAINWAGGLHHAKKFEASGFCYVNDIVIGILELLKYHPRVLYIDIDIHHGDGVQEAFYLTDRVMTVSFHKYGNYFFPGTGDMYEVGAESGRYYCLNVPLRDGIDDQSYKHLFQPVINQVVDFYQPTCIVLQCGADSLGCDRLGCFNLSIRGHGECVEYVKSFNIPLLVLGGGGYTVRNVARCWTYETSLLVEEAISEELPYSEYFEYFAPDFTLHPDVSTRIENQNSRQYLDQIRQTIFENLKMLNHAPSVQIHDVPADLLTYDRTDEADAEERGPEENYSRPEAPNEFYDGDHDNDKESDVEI
# TMEM16A inh – inhibitors of mouse TMEM16A calcium-activated chloride channel | Q8BHY3 | 310,000 compounds, 1.2% hits | HEK293 TMEM16A/YFP iodide influx fluorescence, ionomycin | normalized B-score (activity score, 25-100; higher = stronger inhibition) at 10 µM;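 active means ratio plate-corrected score three or more library SD toward inhibition, starting fluorescence score within five deviations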;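 further: score derived from kinetic fluorescence span divided by baseline fluorescence per well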
# CHT allo act – allosteric activators of human choline transporter CHT | CHT-expressing cells, membrane potential dye, choline EC20; active compounds read high; LV-AA mutant CHT in HEK293 cells | 310,000 compounds, 0.49% hits | B-score at 10 µM | Q9GZV3 | AID 488977;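 active means initial fluorescence not abnormally high and integrated response B-score, plate-corrected, over 3 SD above library mean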
# PHOSPHO1 block – blocks human PHOSPHO1 phosphatase activity; Q8TCT1; recombinant PHOSPHO1, absorbance phosphatase assay; inhibition, % at 13.3 µM; 290,000 compounds, 1.1% hits; in the data active means inhibition above about 60%
# CHT inh – inhibitors of human choline transporter CHT. Q9GZV3. CHT-expressing cells, membrane potential dye, choline response; active compounds read low. B-score at 10 µM. 310,000 compounds, 0.86% hits. AID 488975;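 active means B-score over 3 SD under the library average, and starting fluorescence ratio not unusually high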;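 further: choline stimulus applied at its EC90 after an EC20 pre-addition; B-score computed on integrated fluorescence ratio after choline addition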
# ANO1 activ – mouse TMEM16A channel activation, primary screen; HEK293 TMEM16A/YFP-H148Q/I152L, iodide quench fluorescence; active compounds read low; B-score at 10 µM; 340,000 compounds, 0.3% hits; AID 623877;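 active means fluorescence-ratio B-score plate-corrected deviation score at least 3 library SD below zero, with starting fluorescence score within 5 deviations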;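 further: channel opened by trigger with iodide after compound preincubation; score built on the fluorescence ratio of max minus min over baseline; more negative score means more quench and so TMEM16A activation or potentiation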
# CHT activ conf – human CHT activation, confirmatory screen. activation, % at 10 µM. shares compounds with CHT allo act. CHT-expressing cells, membrane potential dye fluorescence (FDSS); % of choline EC20–EC90 response window; HEK293 expressing CHT LV-AA mutant; choline added at its EC20. 2,500 compounds, 91% hits. AID 504833;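 active means primary screen active, with duplicate mean activation above negative control mean plus 3 SD, cut at about 11% in these data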
# HEK293 MP dye – CHT activator counter-screen hit in parental HEK293 cells | shares compounds with CHT allo act | membrane potential dye fluorescence (FDSS); measured after EC20 choline addition | ratio readout change at 10 µM, hits read low | 2,500 compounds, 62% hits;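 active means duplicate-averaged ratio beyond 3 SD from buffer wells, up or down, though filed actives are nearly all decreases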
# Hits are given with their value; . = inactive; ? = inconclusive; / = no result given. Shown are actives, neighbours in structure and some others; about 3.2% of the full set was active somewhere.
SMILES,HDAC3 inhib,TMEM16A inh,CHT allo act,PHOSPHO1 block,CHT inh,ANO1 activ,CHT activ conf,HEK293 MP dye
O=C(Cc1cccs1)N(Cc1ccco1)C1(C(=O)NC2CCCCC2)CCCCC1,.,.,.,.,.,.,55,.
N#CC1C(=O)c2ccccc2C1c1ccccc1 (centres undefined),/,/,/,/,/,.,/,/
Cc1cc(C)c2ccc(N)nc2c1O,.,.,.,.,.,.,41.8,-53
Cc1nc(SC(C)C(=O)NCc2ccc3c(c2)OCO3)nc(C)c1C (centres undefined),.,/,/,/,/,.,/,/
CCOC(=O)C(NC(=O)c1ccccc1Cl)(Nc1ccc(C)c(C)c1)C(F)(F)F (centres undefined),.,.,.,.,.,.,/,/
O=C(O)C1CC(C(=O)O)SS1 (centres undefined),/,/,/,/,/,.,/,/
Cc1cnc(C(=O)Nc2cc(S(=O)(=O)N3CCOCC3)ccc2N2CCN(C)CC2)cn1,.,.,9.7,.,.,.,50.8,-56.9
CN(C)c1cc[n+](CC(=O)Nc2ccc([N+](=O)[O-])cc2Cl)cc1,.,.,6.5,.,.,.,.,-33.3
C(=N\n1cnnc1)/c1ccc(N2CCOCC2)cc1,.,.,.,.,.,.,/,/
O=C(COc1ccc2c(c1)oc(=O)c1ccccc12)NCC1CCC(C(=O)O)CC1 (centres undefined),.,.,6.3,.,.,.,32,-20
COc1ccc(NC(=S)NC(C)c2ccncc2)cc1OC (centres undefined),.,.,.,.,.,.,18.0,.
Cc1cccn2c(=O)c3cc(C(=O)NC4CCS(=O)(=O)C4)sc3nc12 (centres undefined),.,.,6.44,.,.,.,51.1,-42.9
CNC(=O)c1c(NC(=O)CCS(=O)(=O)c2ccccc2)sc(C)c1C,.,.,.,/,.,.,/,/
Clc1ccc(-c2nnc3sc(-c4ccco4)nn23)c(Cl)c1,/,/,/,.,/,/,/,/
COc1ccc(OC)c2c(C)cc(N3CCN(C(=O)c4ccc(F)cc4)CC3)nc12,.,.,6.55,.,.,.,41.4,-68.5
O=C1CCCN1CCCNCC(O)c1ccccc1 (centres undefined),.,.,.,.,.,.,/,/
O=C(CCCN1CCOCC1)c1ccc2c(c1)OCCO2,.,.,.,.,.,.,/,/
COc1ccc(CNC(=O)[C@@H](NC(=O)C2CCN(C(=O)[C@@H]3CCCN3C(=O)OC(C)(C)C)CC2)C(C)C)cc1,.,.,.,.,.,.,/,/
Cc1ccc(NC(=S)NC(=O)c2ccc(F)cc2)cc1S(=O)(=O)Nc1cccc(Cl)c1,.,.,.,.,.,.,/,/
Cc1ccc(NC(=O)CSCC(=O)N(C)CCOc2ccc(Cl)cc2)cc1,/,/,/,/,/,.,/,/
Cc1cc(OCC(=O)C(C)(C)C)c2c(C)c(C)c(=O)oc2c1,.,.,.,.,.,.,/,/
COc1cc(N)c(C(O)c2nccc3cc(OC)c(OC)cc23)cc1OC (centres undefined),.,.,.,/,.,.,69.6,-51.3
CCOc1ccc(Nc2nc(N)nc(CN(C)C3CCCCC3)n2)cc1,/,.,.,.,.,.,/,/
Cc1cc(N2CCN(c3ccccn3)CC2)n2nc(C)nc2n1,.,.,.,/,.,.,/,/
O=c1[nH]c2ccc(S(=O)(=O)N3CCN(C4CCCCC4)CC3)cc2[nH]c1=O,.,.,.,.,.,.,46.1,-42.3
SMILES,HDAC3 inhib,TMEM16A inh,CHT allo act,PHOSPHO1 block,CHT inh,ANO1 activ,CHT activ conf,HEK293 MP dye
Cc1cccn2c(=O)c3cc(C(=O)N4COCC4(C)C)sc3nc12,.,.,.,.,.,.,34.5,-30
COCC(=O)N(C)c1nnc(-c2ccc([N+](=O)[O-])cc2)s1,.,.,.,.,.,.,41,-47
COCC(=O)Nc1ncc(S(=O)(=O)c2ccc([N+](=O)[O-])cc2)s1,.,.,.,.,.,.,/,/
CCOc1ccc(S(=O)(=O)N2CCCCC2)cc1NC(=O)C1CSC2(C)CCC(=O)N12 (centres undefined),.,.,.,/,.,.,25.5,.
O=C(NC1CCCCC1)C(=O)c1c[nH]c2ccccc12,.,.,.,.,.,.,/,/
CCN(CC(=O)Nc1ccc2c(c1)OCO2)Cc1nc2ccccc2c(=O)[nH]1,.,.,.,.,.,.,/,/
CN(CCOc1ccccc1)CC(=O)Nc1ccc(Cl)c(S(=O)(=O)N(C)C)c1,.,.,7,.,.,.,.,.
CCN1/C(=C/c2cc[n+](C)cc2)C=Cc2cc(C)ccc21,.,.,.,.,.,.,20.6,-61.1
CCOc1nc(SC(C(C)=O)C(=O)Nc2ccccc2)nc(N(C)C)n1 (centres undefined),.,.,.,.,.,.,/,/
O=S(=O)(c1ccc(Cl)s1)N1CCCCC1,.,.,.,.,.,.,/,/
CC(NCc1ccc(S(N)(=O)=O)cc1)C(=O)Nc1cccc(Cl)c1 (centres undefined),.,.,.,.,.,.,/,/
CC1CSc2n(-c3cccc(C(F)(F)F)c3)cc(-c3ccccc3)[n+]21 (centres undefined),.,.,.,.,.,.,50.2,-31.1
CCN(CC)CCNc1nc2c(c(=O)n(C)c(=O)n2C)n1C/C=C(/C)Cl,.,.,.,.,.,.,67.6,-41.6
CCOC(=O)c1c(/N=C/c2cc(OC)cc([N+](=O)[O-])c2O)sc(C)c1C,.,.,.,.,.,.,/,/
CCn1c(C)c(C(C)=O)c(N2CCCC2)nc1=S,.,.,.,.,.,.,.,.
COc1cc(/C=C2/SC(=S)N(C)C2=O)ccc1OC(=O)c1ccco1,.,.,.,.,.,.,/,/
CCCCN(CC)C(=S)Nc1ccc2nc(N3CCN(C)CC3)cc(C)c2c1,/,.,.,.,.,.,25.8,-26.4
COc1cccc(NC(=O)N2CCC(NC(=O)C(Cc3ccccc3OC)NC(C)=O)CC2)c1 (centres undefined),/,/,/,.,/,.,/,/
CCOc1ccc(Nc2nc(NCC3CCCO3)c3ccccc3n2)cc1 (centres undefined),.,.,.,.,.,.,22.9,-31.2
COc1ccc(C(=O)Nn2c(CC(C)C)nc3cc(Cl)ccc3c2=O)c(OC)c1,.,.,.,/,.,.,/,/
